# Data reported in PubChem BioAssay AID1159580 (chemical genetic matrix, 2015).
# Among all 5,500 compounds or so, about 2,000 (36%) were called active. Another 18% or so got no clear call; they are omitted. The list shows a part of the results. A number with no mark means an inactive call. Rule as the data show it: active = normalized growth mostly below about 0.91 (no sharp cut-off); inconclusive = no clear call, values can overlap the other calls; inactive = mostly above about 0.92.
# Experiment: chemical genetic growth profiling, strain panel (AID 1159580);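 also: tested at 20 µM; growth read once vehicle control cultures reached saturation at 30 °C; 1 = growth at the plate median or of vehicle wells; lower values mean less growth of the strain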
# Details: S. cerevisiae deletion strains, growth OD
# [1] = locus YAL013W, strain DEP1, active compounds read low
# [2] = locus YBR229C, strain ROT2, active compounds read low
# [3] = locus YDL101C, strain DUN1, active compounds read low
# [4] = locus YDR150W, strain NUM1, active compounds read low
# [5] = locus YEL061C, strain CIN8, active compounds read low
# [6] = locus YGR078C, strain PAC10, active compounds read low
# [7] = locus YHR030C, strain SLT2, active compounds read low
# [8] = locus YHR087W, strain rtc3, active compounds read low
# [9] = locus YJL187C, strain SWE1, active compounds read low
# [10] = locus YJR043C, strain POL32, active compounds read low
# [11] = locus YJR075W, strain HOC1, active compounds read low
# [12] = locus YKL190W, strain CNB1, active compounds read low
# [13] = locus YLR039C, strain RIC1, active compounds read low
# [14] = locus YLR058C, strain SHM2 (second series), active compounds read low
# [15] = locus YLR085C, strain ARP6, active compounds read low
# [16] = locus YLR262C, strain YPT6, active compounds read low
# [17] = locus YML094W, strain GIM5, active compounds read low
# [18] = locus YMR219W, strain ESC1, active compounds read low
# [19] = locus YMR263W, strain SAP30, active compounds read low
# [20] = locus YMR307W, strain GAS1, active compounds read low
# [21] = locus YNL153C, strain GIM3, active compounds read low
# [22] = locus YNL298W, strain CLA4 (second series), active compounds read low
# [23] = locus YNL322C, strain KRE1, active compounds read low
# [24] = locus YNR030W, strain Alg12, active compounds read low
# [25] = locus YOL006C, strain TOP1, active compounds read low
# [26] = locus YPL055C, strain LGE1, active compounds read low
# [27] = locus YPL241C, strain CIN2, active compounds read low
# [28] = locus YPR135W, strain CTF4, active compounds read low
# [29] = locus YCL061C, strain MRC1, active compounds read low
# [30] = locus YDL134C, strain PPH21, active compounds read low
smiles,measurement,setting,value
Cc1ccc(Cl)cc1NC(=S)N(CCC#N)/N=C\c1ccc2c(c1)OCO2,normalized growth,[1],0.997
same,normalized growth,[2],1
same,normalized growth,[3],1
same,normalized growth,[4],1.02
same,normalized growth,[5],1
same,normalized growth,[6],0.991
same,normalized growth,[7],0.953
same,normalized growth,[8],0.995
same,normalized growth,[9],0.995
same,normalized growth,[10],1
same,normalized growth,[11],1.02
same,normalized growth,[12],0.98
same,normalized growth,[13],0.936
same,normalized growth,[14],1.01
same,normalized growth,[15],0.925
same,normalized growth,[16],0.973
same,normalized growth,[17],0.975
same,normalized growth,[18],1
same,normalized growth,[19],1.03
same,normalized growth,[20],0.853
same,normalized growth,[21],1.02
same,normalized growth,[22],0.981
same,normalized growth,[23],0.989
same,normalized growth,[24],0.974
same,normalized growth,[25],0.998
same,normalized growth,[26],1.04
same,normalized growth,[27],0.985
same,normalized growth,[28],1.1
CCOC(=O)/C(C#N)=C/Nc1ccc2c(c1)OCO2,normalized growth,[1],0.992
same,normalized growth,[2],0.985
same,normalized growth,[29],1.01
same,normalized growth,[3],1.07
same,normalized growth,[30],0.963
same,normalized growth,[4],1
same,normalized growth,[5],0.989
same,normalized growth,[6],0.98
same,normalized growth,[7],0.4 (active)
same,normalized growth,[8],0.986
same,normalized growth,[9],0.982
same,normalized growth,[10],0.989
same,normalized growth,[11],0.889 (active)
same,normalized growth,[13],0.795
same,normalized growth,[14],0.971
same,normalized growth,[15],0.772 (active)
same,normalized growth,[16],0.816 (active)
same,normalized growth,[17],1.03
same,normalized growth,[18],0.981
same,normalized growth,[19],0.96
same,normalized growth,[20],0.884
same,normalized growth,[21],1.02
same,normalized growth,[22],0.905
same,normalized growth,[23],0.97
same,normalized growth,[24],0.946
same,normalized growth,[25],0.804
same,normalized growth,[26],0.976
same,normalized growth,[27],0.966
same,normalized growth,[28],0.786
Cc1ccc(S(=O)(=O)N2CCC(N)=N2)cc1,normalized growth,[1],1.03
same,normalized growth,[2],0.954
same,normalized growth,[29],1.03
same,normalized growth,[3],1.05
same,normalized growth,[30],0.984
same,normalized growth,[4],1.02
same,normalized growth,[5],0.997
same,normalized growth,[6],1.02
same,normalized growth,[7],1.1
same,normalized growth,[8],1.01
same,normalized growth,[9],0.999
same,normalized growth,[10],1.05
same,normalized growth,[11],1.02
same,normalized growth,[12],1
same,normalized growth,[13],1
same,normalized growth,[14],0.992
same,normalized growth,[15],1.02
same,normalized growth,[16],0.99
same,normalized growth,[17],1
same,normalized growth,[18],0.995
same,normalized growth,[19],1.02
same,normalized growth,[20],0.997
same,normalized growth,"locus YNL128W, strain TEP1, active compounds read low",1.01
same,normalized growth,[21],1.02
same,normalized growth,[22],1.04
same,normalized growth,[23],1
same,normalized growth,[24],0.992
same,normalized growth,[26],1
same,normalized growth,[27],1
same,normalized growth,[28],1.08
CC(C)(C)NCC(O)COc1cccc2c1CCCC2=O (configuration not stated),normalized growth,"locus YAL021C, strain ccr4, active compounds read low",0.97
same,normalized growth,"locus YAL026C, strain drs2, active compounds read low",0.976
same,normalized growth,"locus YAL030W, strain snc1, active compounds read low",0.985
same,normalized growth,"locus YBL061C, strain skt5, active compounds read low",0.981
same,normalized growth,"locus YBR009C, strain hhf1, active compounds read low",1
same,normalized growth,"locus YBR023C, strain chs3, active compounds read low",0.983
same,normalized growth,"locus YBR171W, strain sec66, active compounds read low",0.934
same,normalized growth,"locus YBR231C, strain swc5, active compounds read low",0.98
same,normalized growth,"locus YBR279W, strain paf1, active compounds read low",0.979
same,normalized growth,"locus YCL011C, strain gbp2, active compounds read low",0.992
same,normalized growth,"locus YCL016C, strain dcc1, active compounds read low",1.02
same,normalized growth,[29],0.957
same,normalized growth,"locus YCL069W, strain vba3, active compounds read low",0.952
same,normalized growth,"locus YCR088W, strain abp1, active compounds read low",0.981
same,normalized growth,"locus YDL005C, strain med2, active compounds read low",0.987
same,normalized growth,"locus YDL040C, strain nat1, active compounds read low",0.978
same,normalized growth,"locus YDR001C, strain nth1, active compounds read low",0.976
same,normalized growth,"locus YDR069C, strain doa4, active compounds read low",0.987
same,normalized growth,"locus YDR137W, strain rgp1, active compounds read low",0.983
same,normalized growth,"locus YDR159W, strain sac3, active compounds read low",0.967
same,normalized growth,"locus YDR195W, strain ref2",0.966
same,normalized growth,"locus YDR297W, strain sur2, active compounds read low",0.981
same,normalized growth,"locus YDR334W, strain swr1, active compounds read low",0.937
same,normalized growth,"locus YDR335W, strain msn5, active compounds read low",0.989
same,normalized growth,"locus YDR392W, strain spt3, active compounds read low",0.992
same,normalized growth,"locus YEL003W, strain gim4, active compounds read low",0.994
same,normalized growth,"locus YEL037C, strain rad23, active compounds read low",0.973
same,normalized growth,"locus YEL061C, strain CIN8 (second series), active compounds read low",0.961
same,normalized growth,"locus YER015W, strain faa2, active compounds read low",0.981
same,normalized growth,"locus YER016W, strain bim1, active compounds read low",1.01
same,normalized growth,"locus YER111C, strain swi4, active compounds read low",0.982
same,normalized growth,"locus YER155C, strain BEM2 (second series), active compounds read low",0.986
same,normalized growth,"locus YFR010W, strain ubp6, active compounds read low",0.95
same,normalized growth,"locus YGL167C, strain pmr1, active compounds read low",0.984
same,normalized growth,"locus YGL173C, strain kem1, active compounds read low",0.977
same,normalized growth,"locus YGL227W, strain vid30, active compounds read low",0.964
same,normalized growth,"locus YGL240W, strain doc1, active compounds read low",0.984
same,normalized growth,"locus YGL253W, strain hxk2, active compounds read low",0.99
same,normalized growth,"locus YHR013C, strain ard1, active compounds read low",0.988
same,normalized growth,"locus YHR027C, strain rpn1, active compounds read low",0.996
same,normalized growth,[7],0.954
same,normalized growth,"locus YHR079C, strain IRE1, active compounds read low",0.954
same,normalized growth,"locus YHR142W, strain chs7, active compounds read low",0.986
same,normalized growth,"locus YJL092W, strain hpr5, active compounds read low",0.99
same,normalized growth,"locus YJL095W, strain BCK1 (second series), active compounds read low",0.988
same,normalized growth,"locus YJL095W, strain BCK1, active compounds read low",0.98
same,normalized growth,"locus YJL115W, strain asf1, active compounds read low",0.959
same,normalized growth,"locus YJL129C, strain trk1, active compounds read low",0.97
same,normalized growth,"locus YJL154C, strain vps35, active compounds read low",0.981
same,normalized growth,"locus YJL164C, strain tpk1, active compounds read low",1
same,normalized growth,"locus YJL166W, strain qcr8, active compounds read low",0.976
same,normalized growth,[9],0.989
same,normalized growth,"locus YJR066W, strain TOR1, active compounds read low",0.943
same,normalized growth,"locus YKL160W, strain elf1, active compounds read low",1.01
same,normalized growth,"locus YKR026C, strain gcn3, active compounds read low",0.983
same,normalized growth,"locus YKR091W, strain srl3, active compounds read low",0.986
same,normalized growth,"locus YLL001W, strain dnm1, active compounds read low",0.985
same,normalized growth,"locus YLL026W, active compounds read low",0.993
same,normalized growth,"locus YLL041C, strain sdh2, active compounds read low",1.01
same,normalized growth,"locus YLR027C, strain aat2, active compounds read low",1.01
same,normalized growth,"locus YLR113W, strain HOG1, active compounds read low",1.01
same,normalized growth,"locus YLR221C, strain rsa3, active compounds read low",0.999
same,normalized growth,"locus YLR258W, strain gsy2, active compounds read low",0.969
same,normalized growth,"locus YLR262C, strain YPT6 (second series), active compounds read low",0.971
same,normalized growth,"locus YLR320W, strain mms22, active compounds read low",0.965
same,normalized growth,"locus YLR342W, strain FKS1, active compounds read low",0.992
same,normalized growth,"locus YLR357W, strain rsc2, active compounds read low",0.991
same,normalized growth,"locus YLR370C, strain arc18, active compounds read low",0.984
same,normalized growth,"locus YLR384C, strain iki3, active compounds read low",0.973
same,normalized growth,"locus YML120C, strain ndi1, active compounds read low",1.01
same,normalized growth,"locus YMR058W, strain fet3, active compounds read low",0.982
same,normalized growth,"locus YMR125W, strain sto1, active compounds read low",0.958
same,normalized growth,"locus YMR129W, active compounds read low",0.992
same,normalized growth,"locus YMR205C, strain PFK2, active compounds read low",0.989
same,normalized growth,"locus YMR231W, strain pep5, active compounds read low",0.983
same,normalized growth,"locus YNL071W, strain lat1, active compounds read low",0.958
same,normalized growth,"locus YNL183C, strain NPR1, active compounds read low",0.952
same,normalized growth,"locus YNL209W, strain ssb2, active compounds read low",0.984
same,normalized growth,"locus YNL248C, strain rpa49, active compounds read low",0.98
same,normalized growth,"locus YNL322C, strain KRE1 (second series), active compounds read low",1.01
same,normalized growth,"locus YNR049C, strain mso1, active compounds read low",0.993
same,normalized growth,"locus YOR001W, strain rrp6, active compounds read low",0.944
same,normalized growth,"locus YOR070C, strain gyp1, active compounds read low",0.992
same,normalized growth,"locus YOR080W, strain dia2, active compounds read low",1
same,normalized growth,"locus YOR083W, strain WHI5, active compounds read low",1.02
same,normalized growth,"locus YOR106W, strain vam3, active compounds read low",0.977
same,normalized growth,"locus YOR231W, strain MKK1, active compounds read low",0.977
same,normalized growth,"locus YOR265W, strain rbl2, active compounds read low",0.979
same,normalized growth,"locus YOR270C, strain vph1, active compounds read low",0.95
same,normalized growth,"locus YOR290C, strain snf2, active compounds read low",1.03
same,normalized growth,"locus YPL051W, strain arl3, active compounds read low",1.01
same,normalized growth,"locus YPL078C, strain atp4, active compounds read low",1
same,normalized growth,"locus YPL106C, strain sse1, active compounds read low",0.975
same,normalized growth,"locus YPL240C, strain hsp82, active compounds read low",0.996
same,normalized growth,"locus YPL256C, strain CLN2, active compounds read low",0.969
